High-throughput results deposited in PubChem by National Center for Advancing Translational Sciences (NCATS).
Pol beta inh: inhibitors of human DNA polymerase beta; Pol beta primer extension/strand displacement, fluorescence kinetic; Potency, µM (top dose mostly 114 µM), actives largely listed as inhibitors; 340,000 tested, 1.3% active
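Values derive from four-parameter Hill fits of normalized kinetic data: reads at 0 and 10 min following addition of 50 nM substrate to 10 nM Pol beta preincubated 15 min with compound.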
WRN helicase inh: inhibitors of human WRN helicase. WRN helicase unwinding, fluorescent forked duplex, kinetic. 360,000 tested, 0.46% active. Potency, µM (series often up to 114 µM), usual class: inhibitors. Q14191; also: nearly all actives have a fitted effect of over 55% in size
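Kinetic fluorescence helicase assay: unwinding of a quenched forked DNA duplex (100 nM final) with 2 mM ATP final raises red fluorescence (525/598 nm). Compounds sat 15 min at room temperature with 20 nM WRN beforehand.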
Pol iota inh: inhibitors of human DNA polymerase iota. Potency, µM (highest dose often 115 µM), usual class: inhibitors. Q9UNA4. Pol iota fluorescent replication assay, 10 min. AID 588590. 390,000 tested, 1% active
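Fluorescent replication assay read twice, at 0 min and 10 min after adding 50 nM (final) substrate. Enzyme (10 nM) and compounds were first incubated 15 min at room temperature; enzyme-free buffer wells were negative controls.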
Pol eta inh-1: DNA polymerase eta (human) inhibition; AID 588591; recombinant Pol eta, fluorescent DNA replication assay; Potency, µM (doses to about 114 µM), actives largely listed as inhibitors; 390,000 tested, 1.2% active; Q9Y253
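Pol eta (10 nM) was preincubated with compounds for 15 min at room temperature, after which fluorescent replication substrate (50 nM final) was added to start the reaction. Fluorescence was read kinetically at 0 and 10 min.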
Pol kappa inh-1: DNA polymerase kappa (human) inhibition | Potency, µM (doses to about 107 µM), hits mostly inhibitors | Q9UBT6 | AID 588579 | purified Pol kappa, fluorescent DNA synthesis assay, 10 min | 400,000 tested, 0.53% active
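10 nM Pol kappa was preincubated with compounds for 15 min at room temperature. Reaction started with 50 nM (final) substrate. Fluorescence read kinetically at 0 and 10 min.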
L3MBTL1 inh: inhibitors of human L3MBTL1. Q9Y468. AlphaScreen L3MBTL1–H3K9me1 peptide binding. Potency, µM (titrated, usually from 57.1 µM), usual class: inhibitors. 230,000 tested, 0.66% active. AID 485360; also: nearly all actives have a fitted effect of over 60% in size
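AlphaScreen proximity signal between nickel-chelate acceptor and streptavidin donor beads (final 10 ug/mL) reports binding of 50 nM L3MBTL1 to 75 nM biotin-H3 K9me1 peptide; complex incubated with compounds 30 min at room temperature; cefsulodin titration as control.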
PGK validate: blocks T. brucei phosphoglycerate kinase. shares compounds with Pol kappa inh-1. Potency, µM (doses to about 57.5 µM), actives largely listed as inhibitors. 500 tested, 79% active. TbPGK coupled GAPDH assay, Kinase-Glo luminescence; also: nearly all actives have a fitted effect of over 65% in size
Pol iota confirm: Inhibitors of human DNA polymerase iota, confirmation; 1,500 tested, 77% active; shares compounds with Pol kappa inh-1; Pol iota primer extension, TAMRA/BHQ fluorescence; Potency, µM, hits mostly inhibitors
Pol kappa inh-2: Pol kappa (human) inhibition, cherry-pick confirmation; Potency, µM, most hits filed as inhibitors; purified Pol-kappa, fluorescent strand-displacement substrate; 920 tested, 76% active; shares compounds with Pol eta inh-1
Pol eta inh-2: Pol eta (human) inhibition, cherry-pick confirmation; shares compounds with Pol eta inh-1; Pol eta primer extension, TAMRA/BHQ fluorescence, 10 min; Potency, µM, hits mostly inhibitors; 2,600 tested, 64% active; AID 720502
Of the large screens only hits and unclear results are named; the others gave an inactive call (follow-up assays come after a bar, where shown). Only some compounds are listed: those with a hit (about 2.5% of all), similar ones and a draw of the others. Calls follow the shape of the dose curve; as a rule, active = well fitted curve in the direction sought with a large enough effect; inconclusive = small, poorly fitted or top-dose-only effect, or another doubt; inactive = no such curve, though single readings can be large; an effect the other way counts as inactive or inconclusive.

O=C(CN(C(=O)CSc1nnc(COc2ccccc2)o1)c1ccc(F)cc1)NC1CCCCC1	none
Cc1cc(/C=N/Nc2ccc([N+](=O)[O-])cn2)c(C)n1-c1ccc(C(=O)O)cc1	Pol beta inh inconclusive, WRN helicase inh 50.1µM, Pol iota inh 17.8µM, Pol eta inh-1 17.8µM, Pol kappa inh-1 79.4µM (no result: L3MBTL1 inh) | Pol iota confirm inconclusive | Pol eta inh-2 67.5
Cc1ccc(C(=O)CSc2nc(C)cc(=O)[nH]2)cc1	none
Nc1ccc(O)c2c1C(=O)c1ccccc1C2=O	Pol beta inh 2.82µM, WRN helicase inh 31.6µM, Pol iota inh 39.8µM, Pol eta inh-1 8.91µM, Pol kappa inh-1 28.2µM, L3MBTL1 inh inconclusive | PGK validate 11.6µM | Pol iota confirm 18.9 | Pol kappa inh-2 3.36 | Pol eta inh-2 21.3
O=C(Cc1csc(N2CCOCC2)n1)N/N=C/c1ccc(O)c(O)c1O	Pol beta inh inconclusive, WRN helicase inh 22µM, Pol iota inh inconclusive, Pol eta inh-1 inconclusive, Pol kappa inh-1 inconclusive | Pol iota confirm 15 | Pol eta inh-2 43
O=[N+]([O-])c1cccc(-c2csc(N/N=C/c3cccc(O)c3)n2)c1	Pol iota inh 45µM, Pol kappa inh-1 79µM (no result: L3MBTL1 inh) | Pol iota confirm 38 | Pol eta inh-2 27
O=[N+]([O-])c1cc(/C=N/n2c(-c3cccnc3)n[nH]c2=S)ccc1Cl	Pol beta inh 5.62µM, WRN helicase inh inconclusive, Pol iota inh inconclusive, Pol eta inh-1 20µM, Pol kappa inh-1 inconclusive, L3MBTL1 inh inconclusive | Pol iota confirm 16.8 | Pol eta inh-2 42.6
CCNc1nc(NCC)n2c(SCC(=O)Nc3cc(Cl)ccc3OC)nnc2n1	Pol iota inh inconclusive, Pol eta inh-1 inconclusive (no result: Pol beta inh)
O=C(N=Nc1c(O)[nH]c2ccccc12)c1cc(-c2cccs2)[nH]n1	Pol beta inh inconclusive, Pol iota inh inconclusive, Pol eta inh-1 56.2µM (no result: L3MBTL1 inh) | Pol iota confirm 67 | Pol kappa inh-2 inconclusive
CC(/C=C/c1ccc(N(C)C)cc1)=N\N=C(/N)SC1CC(=O)N(c2ccc(C(=O)O)cc2)C1=O (stereo not given)	Pol eta inh-1 44.7µM | Pol iota confirm 67 | Pol kappa inh-2 42.3 | Pol eta inh-2 inconclusive
O=C(O)c1ccc(N2C(=O)/C(=C/c3ccc(-c4ccc([N+](=O)[O-])cc4)o3)C=C2c2ccccc2)cc1	Pol beta inh 10µM, WRN helicase inh 56.2µM, Pol iota inh inconclusive, Pol eta inh-1 3.55µM, Pol kappa inh-1 inconclusive | Pol iota confirm 8.44 | Pol eta inh-2 7.57
CCS(=O)(=O)c1ccc(O)c(NC(=O)Nc2ccc(C(C)(C)C)cc2)c1	none (no result: L3MBTL1 inh)
O=C(O)c1cc(-c2ccc(/C=C3/SC(=S)N(Cc4ccccc4)C3=O)o2)ccc1Cl	Pol beta inh 16µM, WRN helicase inh inconclusive, Pol iota inh 13µM, Pol eta inh-1 10µM, Pol kappa inh-1 79µM (no result: L3MBTL1 inh) | Pol iota confirm 75 | Pol eta inh-2 27
CCOc1cccc(C(=O)N/N=C/c2ccoc2)c1	Pol beta inh inconclusive (no result: L3MBTL1 inh)
CC(=O)Nc1ccc(-n2nnnc2SCC(=O)Nc2cccc(NC(=O)c3ccco3)c2)cc1	Pol beta inh inconclusive, Pol iota inh 28µM, Pol eta inh-1 inconclusive (no result: L3MBTL1 inh) | Pol iota confirm 53 | Pol eta inh-2 inconclusive
O=C(N/N=C/c1ccc(F)cc1)c1cc(-c2ccco2)nc2ccccc12	Pol beta inh 3.55µM, WRN helicase inh 39.8µM, Pol iota inh 7.94µM, Pol eta inh-1 1.58µM, Pol kappa inh-1 14.1µM, L3MBTL1 inh 3.55µM | PGK validate 8.19µM | Pol iota confirm 7.52 | Pol kappa inh-2 10.6 | Pol eta inh-2 21.3
